These results are taken from PubChem BioAssay (NCATS).

Several values for one entry are separate records, joined by “and”; a condition that tells them apart may be missing. Equal values may be shown once. Results filed as inconclusive are left out. More than one record can exist for a structure, and the calls need not agree. Activity calls are given as the source filed them. Unless noted, calls come from the whole dose curve; as a rule, active = well fitted curve in the direction sought with a large enough effect; inconclusive = small, poorly fitted or top-dose-only effect, or another doubt; inactive = no such curve, though single readings can be large; an effect the other way counts as inactive or inconclusive.

A short description of assay [1]: Cell Viability - HUV-EC-C (AID 542).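 Note: cells exposed to compound for 40 hours; nearly all actives have a fitted effect of over 35% in size.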 Note: potency is the fitted concentration of half-maximal effect. The gist of the method: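 CellTiter-Glo luminescence measured ATP loss in HUV-EC-C cells (1000/well) after 40 hr compound exposure at 37 °C, in complete culture medium. Concentration-response data were Hill-fitted to give AC50.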
Assay [2] in a line: Cellular Toxicity (caspase-3) HUV-EC-C (AID 656).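 Note: 0% = DMSO basal and 100% = 100 µM tamoxifen.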 The gist of the method: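 HUV-EC-C cells (1000/well) in complete medium, compound-treated 16 h at 37 °C; caspase-3/7 activity read by Caspase-Glo 3/7 luminescence. Normalized to DMSO (basal) and 100 uM tamoxifen (100%); AC50 from Hill-equation concentration-response fits.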
The nature of assay [3]: Cellular Toxicity (caspase-3) MRC-5 (AID 659).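 Note: 0% = DMSO basal and 100% = 10 µM staurosporine.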 The gist of the method: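 Luminescent Caspase-Glo 3/7 read-out (1 h, room temperature) after a 16 h, 37 °C compound exposure of MRC-5 lung fibroblasts at 1500 cells/well. Concentration-response AC50 from Hill equation; 0% DMSO, 100% 10 uM staurosporine.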
A short description of assay [4]: Cellular Toxicity (caspase-3) Mesangial (AID 660).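 Note: cells exposed to compound for 16 h before the caspase read.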 The conditions noted are these: Potency: caspase-3 activation. The gist of the method: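 Caspase 3/7 activation measured by Caspase-Glo 3/7 luminescence (20 min, room temperature) following 16 h exposure of mesangial cells (1000/well); AC50 from Hill-equation fit, normalized to DMSO and 100 uM tamoxifen.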
A short description of assay [5]: Cellular Toxicity (caspase-3) N2a (AID 665).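 Note: compound exposure lasted 16 h at 37 °C before readout.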 The gist of the method: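 Caspase-3/7 activation measured as luminescence from Caspase-Glo reagent (1 h, room temperature) after 16 h compound exposure of mouse N2a cells. AC50 values from Hill-equation concentration-response, scaled between DMSO and 10 uM staurosporine.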
Assay [6] is described as follows: Cellular Toxicity (caspase-3) NIH 3T3 (AID 666).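 Note: 0% = DMSO basal and 100% = 100 µM tamoxifen stimulation.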 The gist of the method:
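Caspase-Glo 3/7 luminescence reported caspase activation in 1000 NIH 3T3 cells/well after 16 h compound exposure at 37 C. DMSO set basal and 100 uM tamoxifen set 100% stimulation; concentration-response modeled with the Hill equation for AC50.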

Assay [7] is described as follows: Cell Viability - LYMP2-001 (AID 921). Note: nearly all actives have a fitted effect of over 70% in size. Note: potency is the fitted concentration of half-maximal effect. The gist of the method:
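Human lymphoblastoid LYMP2-001 cells, 2500 per well, in complete medium, treated 24 h at 37 C. Viability from cellular ATP by CellTiter-Glo luminescence; AC50 from Hill-equation fits of qHTS concentration-response.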

Assay [8] in a line: Cell Viability - LYMP1-002 - Assay at 16 hr (AID 948). Note: potency is the fitted concentration of half-maximal effect. The gist of the method: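 LYMP1-002 human lymphoblastoid cells, 2500/well, were treated with compounds for 16 hr at 37 C in complete medium. Viability was read as intracellular ATP by CellTiter-Glo luminescence, and AC50 was derived from a Hill fit to concentration-response data.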
Assay [9] in a line: Cell Viability - LYMP1-003 - Assay at 24 hr (AID 963).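 For viability change, negative = cytotoxic: plate controls were DMSO only for no effect and tetraoctylammonium bromide positive control for full effect.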 Note: potency is the fitted concentration of half-maximal effect. The gist of the method:
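Concentration-response qHTS: ATP loss measured by CellTiter-Glo luminescence after 24 h compound exposure at 37 C. Cells were LYMP1-003 human lymphoblastoid, 2500 per well. AC50 derived via standard Hill equation modeling.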

Assay [10] in a line: Cell Viability - LYMP2-015 (AID 971). Note: nearly all actives have a fitted effect of over 55% in size. Note: potency is the fitted concentration of half-maximal effect. The gist of the method:
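Cytotoxicity readout: decrease in intracellular ATP (CellTiter-Glo luminescence) in 2500 LYMP2-015 lymphoblastoid cells/well after 24 h compound exposure at 37 C. Concentration-response data fitted with the standard Hill equation to give AC50.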

The nature of assay [11]: Cell Viability - LYMP2-019 (AID 973). Note: nearly all actives have a fitted effect of over 55% in size. Note: potency is the fitted concentration of half-maximal effect. The gist of the method:
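AC50 values come from Hill-equation fits of luminescent intracellular ATP (CellTiter-Glo, 30 min, room temperature) following 24 h compound exposure at 37 C. Cells: LYMP2-019 lymphoblastoid line, 2500 per well, in complete culture medium.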

The nature of assay [12]: Cell Viability - LYMP2-016 (AID 984). Note: nearly all actives have a fitted effect of over 55% in size. Note: potency is the fitted concentration of half-maximal effect. The gist of the method: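 Human lymphoblastoid LYMP2-016 cells, 2500 per well, treated with compounds for 24 h at 37 C. Viability read as intracellular ATP by CellTiter-Glo luminescence after 30 min at room temperature; AC50 from Hill fits of concentration-response.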
Assay [13] in a line: Cell Viability - LYMP2-018 (AID 985). Note: nearly all actives have a fitted effect of over 50% in size. Note: potency is the fitted concentration of half-maximal effect. The gist of the method: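 Viability read as CellTiter-Glo luminescence (cellular ATP) after 24 hr compound exposure at 37 C of 2500 LYMP2-018 lymphoblastoid cells/well, pre-plated 5 hr. Hill-equation modelling gave AC50.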
For assay [14], the target named is Tumor necrosis factor (Homo sapiens) (UniProt P01375). Description: qHTS assay to identify small molecules that stimulate Tumor Necrosis Factor-alpha (TNF-alpha) secretion (AID 651757; active = well fitted curve in the direction sought with a large enough effect in the signal ratio; the % refers to the signal ratio; note: 0% is about no effect). The gist of the method: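 Secreted TNF-alpha quantified by TR-FRET sandwich of two labeled anti-TNF-alpha antibodies, incubated 3 hr at room temperature. Preceded by 17 hr, 37 C compound treatment of THP-1 cells at 3000 cells/well.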
Chain of Tumor necrosis factor (Homo sapiens) (P01375 whole entry, looked up): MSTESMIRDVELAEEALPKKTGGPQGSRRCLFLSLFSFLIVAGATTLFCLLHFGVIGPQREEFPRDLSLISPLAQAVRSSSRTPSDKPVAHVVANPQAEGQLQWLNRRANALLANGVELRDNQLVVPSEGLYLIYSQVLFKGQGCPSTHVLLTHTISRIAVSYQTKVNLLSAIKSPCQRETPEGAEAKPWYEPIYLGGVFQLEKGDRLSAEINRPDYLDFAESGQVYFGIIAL

Assay [15] addresses Peroxisome proliferator-activated receptor alpha (Homo sapiens) (UniProt Q07869). Description: qHTS assay for small molecule agonists of the peroxisome proliferator-activated receptor alpha (PPARalpha) signaling pathway (AID 651778). Note: % of control where 0% means no effect. The conditions noted are these: PathHunter PPARalpha complementation, chemiluminescence, 6 h; max response: stronger effect = higher value. The gist of the method: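 Chemiluminescence from complemented enzyme reported PPARalpha activation in cells after 6 hr of compound treatment at 37 C. The detection reagent was incubated for 60 min at room temperature, and compounds were scored as agonists.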
(In general: In qHTS, concentration-response curves come from the screen itself.)

The nature of assay [16]: qHTS assay for cell viability of the p53RE-bla HCT-116 cell line (AID 743292). Note: nearly all actives have a fitted effect of over 55% in size. Note: potency is the fitted concentration of half-maximal effect. The gist of the method: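 ATP-based luminescent viability (CellTiter-Glo, 30 min RT) after 16 h compound treatment at 37 C of p53RE-bla HCT-116 cells, seeded at 4,000 cells/well and rested 5 h before dosing.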
A short description of assay [17]: Cell Viability - SH-SY5Y (AID 544).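 For viability change, negative = cytotoxic: 0% = DMSO alone and -100% = 100 µM tamoxifen.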 Note: potency is the fitted concentration of half-maximal effect. The conditions noted are these: SH-SY5Y neuroblastoma cell viability; viability change, negative = cytotoxic: at 92.2 µM (top of the series). The gist of the method:
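Cytotoxicity measured via ATP-dependent luciferase luminescence (CellTiter-Glo) following 40 h, 37 °C exposure of 1500 SH-SY5Y cells per well. Concentration-response data were fitted with the standard Hill equation to give AC50.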

Assay [18] in a line: Cell Viability - LYMP2-003 (AID 965).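 Note: cells exposed to compounds for 24 h before reading; nearly all actives have a fitted effect of over 50% in size.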 Note: potency is the fitted concentration of half-maximal effect. The gist of the method: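 Human lymphoblastoid LYMP2-003 cells, 2500/well, exposed to compounds for 24 h at 37 C in complete medium. Viability read as intracellular ATP by CellTiter-Glo luminescence; AC50 from Hill-equation fits of qHTS concentration-response data.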
Assay [19] is described as follows: Cellular Toxicity (caspase-3) HepG2 (AID 654).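 Note: cells exposed to compound for 16 hours before reading; 0% = DMSO alone and 100% = caspase signal from 100 µM tamoxifen.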 The gist of the method: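 Caspase 3/7 activation is measured as a luminescence increase (aminoluciferin substrate) after 16 h compound exposure of human hepatocarcinoma HepG2 cells. AC50 values are Hill fits, scaled between DMSO baseline and 100 uM tamoxifen stimulation.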
Assay [20] is described as follows: Cellular Toxicity (caspase-3) BJ (AID 658).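 Note: cells exposed to compound for 16 hours; 0% = DMSO basal and 100% = 10 µM staurosporine.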 The gist of the method:
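Caspase-Glo 3/7 luminescence, read 1 hr after reagent at room temperature, in normal BJ fibroblasts exposed 16 hours at 37 °C. AC50 values from Hill-equation concentration-response, scaled between DMSO basal and 10 uM staurosporine as 100%.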

Chain of Peroxisome proliferator-activated receptor alpha (Homo sapiens) (Q07869 whole entry, looked up): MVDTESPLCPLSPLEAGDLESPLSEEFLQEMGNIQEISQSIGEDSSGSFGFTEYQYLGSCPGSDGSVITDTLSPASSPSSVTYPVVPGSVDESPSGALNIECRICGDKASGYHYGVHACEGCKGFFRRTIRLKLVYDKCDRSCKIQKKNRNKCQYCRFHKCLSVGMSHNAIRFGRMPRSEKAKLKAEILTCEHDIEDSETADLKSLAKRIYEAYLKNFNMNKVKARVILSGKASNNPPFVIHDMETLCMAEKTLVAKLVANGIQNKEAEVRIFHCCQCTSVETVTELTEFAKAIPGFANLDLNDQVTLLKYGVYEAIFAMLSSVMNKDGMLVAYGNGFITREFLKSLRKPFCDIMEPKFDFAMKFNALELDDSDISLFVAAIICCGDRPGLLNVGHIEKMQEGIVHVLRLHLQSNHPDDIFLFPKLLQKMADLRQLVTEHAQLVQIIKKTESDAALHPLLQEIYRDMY

`O=[N+]([O-])c1cc(C(F)(F)F)cc([N+](=O)[O-])c1Cl`: the Potency entry in assay [1], in assay [4], in [8], in [9], in assay [14] and in assay [16] was “inactive” throughout. In addition, the outcome in assay [2], in assay [3], in [5] and in assay [6] was inactive. The Potency in [7] is 25.1 µM (active); in assay [10] it was 31.6 µM (active); in assay [11] it was 31.6 µM (active); in [12], 31.6 µM (active); in assay [13], 31.6 µM (active). Besides, the max response in [15] is -4.28% (inactive).

For the molecule `O=C1C2(Cl)C3(Cl)C4(Cl)C(Cl)(Cl)C5(Cl)C3(Cl)C1(Cl)C5(Cl)C24Cl` (stereo not drawn), the Potency is 31.6 µM (active) and 63.1 µM (active) in assay [1]; 31.6 µM (active) in [17]; “inactive and 39.8 µM (active)” in assay [7]; 39.8 µM (active) in [8]; 31.6 µM (active) and 50.1 µM (active) in assay [9]; 39.8 µM (active) in assay [18]. Besides, the Potency in assay [11] was 50.1 µM (active); in assay [13], 50.1 µM (active); in [16], 70.8 µM (active) and inactive. In addition, the viability change, negative = cytotoxic in [17] was -93.4% (active). Further, the outcome in assay [2], in assay [3], in assay [5] and in assay [6] was inactive. In addition, the Potency result in assay [14] was “inactive”. Further, in assay [15], the max response is 6.14% (inactive) and 11.6% (inactive) and 6.69% (inactive).

`C#CCO`: the Potency entry in assay [1], in assay [17], in [4], in [7], in [8] and in assay [9] was “inactive” throughout. In addition, the Potency result in assay [18], in [10], in [11], in assay [12], in assay [13] and in [14] was “inactive” each time. For the same molecule, the Potency result in assay [16] was “inactive”. For the same molecule, the molecule was called inactive in [19], in [2], in [20], in [3], in assay [5] and in assay [6]. In addition, the max response in assay [15] is -1.68% (inactive).

As to `O=C(CCl)c1ccccc1`, the Potency in assay [17] is 7.94 µM (active); in assay [7], 7.94 µM (active); in [8], 79.4 µM (active); in assay [18], 10 µM (active); in assay [10], 7.94 µM (active); in [11] it was 10 µM (active). Also, the Potency in assay [12] and in [13] was 10 µM (active) each time. Besides, the molecule was called inactive in assay [19], in assay [2], in assay [20], in [3], in [5] and in [6]. In addition, the Potency result in assay [4], in assay [9], in assay [14] and in [16] was “inactive” each time. Also, in [15], the max response was -2.05% (inactive) and -1.03% (inactive).

Regarding `CN(C)c1ccc(N=O)cc1`, the Potency entry in assay [1], in [4] and in assay [16] was “inactive” each time. Further, the Potency in [17] is 1.26 µM (active); in [7] it was 0.631 µM (active); in [8], 7.94 µM (active); in assay [9], 7.94 µM (active); in [18] it was 1.26 µM (active); in assay [10], 1 µM (active). The Potency in assay [11] was 1 µM (active); in assay [12], 1.58 µM (active); in [13] it was 1.26 µM (active). Besides, the result in [19], in assay [2], in assay [20], in assay [3], in assay [5] and in assay [6] was inactive. In addition, in [15], the max response is -3.57% (inactive).

`CC(=O)[O-].CC(=O)[O-].O.O.[Cd+2]`: the Potency entry in [1], in [4], in assay [8], in assay [9], in assay [18] and in assay [11] was “inactive” in each case. Besides, the Potency entry in assay [12], in assay [13], in assay [14] and in assay [16] was “inactive” throughout. For the same molecule, the result in assay [19], in assay [2], in [20], in assay [3], in assay [5] and in assay [6] was inactive. Moreover, in assay [10], the Potency is 39.8 µM (active). Further, the max response in assay [15] is -7.81% (inactive).
